Reference: the supplement of paper PMC11417369
The full ranking holds about 25,000 sequences; the median of “ln(normalized median fluorescence intensity)” is about 7.1, and the highest 2% start at about 10. What follows is part of a selection rich in the highest values, with near analogues and random picks from the rest.

What follows are sequences tested on PfSIP2 AP2 domain 1 (GST-tagged) (assay: gcPBM binding intensity (ln(normalized median fluorescence intensity)); higher = stronger DNA binding).
Outline: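 For binding intensity, the highest Masliner-normalised natural-log median intensity across replicate spots of either probe orientation was taken. Protein bound to the array was stained with Alexa488 anti-GST antibody and scanned at 488 nm. The protein, GST-tagged P. falciparum DNA-binding domains from E. coli at about 25 μg on average, had been applied for 1 h to an Agilent 4 × 180k array of primer-extended double-stranded 36-bp intergenic genomic probes and negative controls.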

Sequence | gcPBM binding intensity (ln)
AATGAAAAATGTATCGTTAAAGGGTATCTTAAGGAT [XGTACX_negctrl_site222] | 6.84
AAATATTCATAGTATACACACATTTATTTATAACCA [CACACA_site6502] | 6.9
ACCTATATAAGTTATACACACAAATATAGATATATA [CACACA_site7356] | 7.06
GTTTGAATATATCAGGTGCATTTATAATTCATATGA | 10.5
ATATGTATATATATTTGTACGTAAAATGAAATCTAA [XGTACX_site213] | 7.45
CCTTTTTCTAATGGATGTACTTATTATATACATTAT [XGTACX_site281] | 7.14
TTTATTTGTTCATGCGTGCACTTGATAACAATGTAC [GTGCAC_site9561] | 9.9
TTTTAACATATAAGTACACACATATAATCAATCATA [CACACA_site2325] | 7.25
ACTTGTTTTCAATGTAAAATACAATTTTCATTTATT [CACACA_negctrl_site435] | 7.08
TATATATATAGAAATGCATGTTAATAAAAGTTATAA [TGCATGCA_site947] | 8.13
TCAGGAATATAAAGTGCACACATAATTTGGGGGCAA [CACACA_site7974] | 11.2
TTTTATAAACAGAGGGGTACGGGAAAAAAAAAAAAA [XGTACX_site1480] | 7.11
AAAATGAAGAAGTGCACACATATATATATTTATATA [CACACA_site507] | 10.7
TTTTTTTTTTTTCACGTGCACTATACATATAAGTAA | 10.5
ATAACAAAATGAAGAGTGCATTACCAAGTGGGTAAA [GTGCAC_site9450] | 8.64
GAAATTTTTAATGTGGTGCACAGGAAATTTTTTCTT | 11
AATATATGCTTTCGTTATATTAAATTCAATTTAATG [GTGCAC_negctrl_site76] | 6.95
ATAATATATGTATGTATGCACTTTTATTATTTTTTT | 8.01
ATATGCACTCATTGTGCACACGCATATTACGAAAAG [CACACA_site2637] | 11
GCATTATTATATATTTGTACATATTTTTTTTTAAAA [XGTACX_site5436] | 7.3
TTAAAAGTAAGCAAAGTGCATATAACAAAAGTAAAG | 8.19
TGCACAAAATTATGCACACACCTAAAATTAATTTTT [CACACA_site5596] | 8.28
TATATTAACAAAATGGTGCAATAATTTCTATATTGT [GTGCAC_site9430] | 9.87
AATTTGGTGTGTGTAAAAGTATGTGTCTATATTTAT [GTGCAC_negctrl_site166] | 7.11
GCAAATCATGCTATGGTGCATATGTAAGATGAGCAT | 10.6
GTAAGAAAGAAAGGAAGTACGTAAGAAAGTAAGAAC [XGTACX_site1239] | 7.27

Sequence | gcPBM binding intensity (ln)
CATAATATATATTGAGCATGCTACTATTGTTAGAAA [TGCATGCA_site740] | 6.93
TTTATTTTTTACCAAGTGCAATATATTATAATAATA | 7.77
ATGAACTAAACTAATCGTACAATAAGTTTTATTATA [XGTACX_site4891] | 6.84
AAATATTATAAAAAGGTGCATTTTTATTATATGAGT | 11
TATGTATTTTTATGCACACATGCGTGGCTTATATAA [CACACA_site387] | 7.39
TAGATTATTATACTAGTGCAAATTATTTAAGAAAAA | 8.09
ATTTATATAAAGAATGTACACACAGAAATGCACCCA [CACACA_site8715] | 11.8
ACCTATGTATATTATACACACTCCAAACTATTATTT [CACACA_site1817] | 7.19
GAAGTTAGTGTTGACTGTACATATATATGTATATAT [XGTACX_site7243] | 7.21
TTATTTTATTTAGGGTGTACCCAATTTTTCCATATG [XGTACX_site4957] | 6.78
TTCTGTATACGGTGTGCACACAATTAAAAAAAAAAA [CACACA_site1416] | 9.47
GAAAGAAATAAAGGTGGTACATAAATAAAAACTAAG [XGTACX_site4826] | 7.38
AGCACACGCAGACACACACACACACGCACACGCACA [CACACA_site6306] | 8.43
GATAATCAGAATGGGGTGCAAAGAAAAAAAAAAAAA | 11.3
CTATGCATTTATAGTGCATGTAAAATATAAGATAAT [TGCATGCA_site71] | 10.3
ATTCATTTACCAATGGTGCAATATATTTTTATAATG | 10.3
TTTTGTTTATTATGATTCAAAATGATTTTATCTTTG [TGCATGCA_negctrl_site425] | 6.71
CATTAACATTTTATTACACACAATAATTTATAAGTA [CACACA_site4083] | 7.06
ATCATATGTATGGTGGTGCATTATGCATGAATTTTA [GTGCAC_site9798] | 10.2
TATTTTTATTATATGGTGCATATATACATACATATA | 10.4
AATAAATTCATGATAGTGCAAAAATTATTTTTGTTA | 8.49
CATAAATAAGCTTTAGTGCATTATATTTAAATTTTT | 7.29
TTATTTTCTTTCTATGCACACGCACGTATTTGCCCA [CACACA_site9104] | 7.91
ACAAAGTAAAATAATGCATGTAGGTATACATAATTA [TGCATGCA_site607] | 6.64
ATAAAACGTACAATGGTGCATATAAATAATATATAT [GTGCAC_site9960] | 10.8
